For orientation: AC50 means the concentration at which the activity in the assay is half-maximal.

Experimental findings from PubChem BioAssay (EPA / NIEHS) are described below.

Values joined by “and” are separate entries in the source; they are usually repeats but may differ in a detail not shown here. Equal entries are not always repeated. More than one record can exist for a structure, and the calls need not agree. Active and inactive are the calls of the source. The calls were made as follows: active = hit-call score of the fitted dose curve at least 0.9, where 1 is the maximum; inactive = score below 0.9.

A short description of assay [1]: ATG_CRE_CIS: Attagene CIS-FACTORIAL HepG2 Assay for human cAMP Responsive Element (CRE) binding protein 3 (AID 2282926). The following applies: HepG2 CRE cis-reporter, Attagene multiplexed mRNA; actives raise or lower the signal. The gist of the method: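 Capillary electrophoresis of 6-FAM-labelled, HpaI-digested PCR products quantified reporter transcripts. These came from HepG2 transiently transfected with cis-element reporters and exposed to test chemicals for 24 hours, with DMSO defining baseline activity.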

For assay [2], the target named is CCAAT/enhancer-binding protein beta (Homo sapiens) (UniProt P17676). The experiment in a line: ATG_C_EBP_CIS: Attagene CIS-FACTORIAL HepG2 Assay for human CCAAT/Enhancer Binding Protein (C/EBP) beta (AID 2282927). The following applies: HepG2 Attagene cis-factorial transcription factor reporter; actives raise or lower the signal. The gist of the method:
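Endogenous transcription factor activity in human liver HepG2 cells is inferred from induction of a CEBPB-linked reporter mRNA. Exposure lasts 24 h; activity is fitted in both directions relative to DMSO.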

Assay [3] in a line: ATG_CMV_CIS: Attagene CIS-FACTORIAL HepG2 Assay for human CMV (Internal Marker) (AID 2282928).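 Also: endpoint acts as a background internal control marker rather than a target.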 The note with it: HepG2 CMV promoter reporter, transcription factor profiling; actives raise or lower the signal. An outline of the steps:
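24 h chemical treatment, HepG2 with transient multi-reporter transfection; RNA → oligo(dT) RT → PCR → 6-FAM extension → HpaI digest → CE fluorescence. Bidirectional fit, DMSO negative control.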

Assay [4] in a line: ATG_DR4_LXR_CIS: Attagene CIS-FACTORIAL HepG2 Assay for human Liver X Receptor (LXR), DR4 submotif (AID 2282929). The note with it: HepG2 Attagene DR4 cis-reporter, mRNA transcription; actives raise or lower the signal. The gist of the method: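 Cells were transfected with multiple reporter transcription units, exposed to chemicals for 24 hours, then lysed for RNA. Reporter mRNA induction was measured by RT-PCR with capillary electrophoresis detection and fitted in both directions relative to DMSO.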

The target in assay [5] is Aryl hydrocarbon receptor (Homo sapiens) (UniProt P35869). The experiment in a line: ATG_Ahr_CIS: Attagene CIS-FACTORIAL HepG2 Assay for human Aryl Hydrocarbon Receptor (Ahr) (AID 2282930). The following applies: HepG2 AhR cis-factorial reporter transcription; actives raise or lower the signal. The gist of the method:
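Transient MRTU transfection of HepG2 → 24 h compound exposure → total RNA, oligo(dT) RT → PCR, 6-FAM extension, HpaI cut → CE fluorescence. DMSO = baseline; bidirectional curve fit.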

Assay [6] in a line: ATG_AP_1_CIS: Attagene CIS-FACTORIAL HepG2 Assay for human Activator Protein 1 (AP-1) (AID 2282931). The note with it: HepG2 Attagene cis-factorial AP-1 reporter mRNA; actives raise or lower the signal. An outline of the steps:
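Endogenous transcription-factor activity in human HepG2 liver cells is read through a cis-promoter reporter transcript, sampled 24 h after dosing. Detection uses RT-PCR with capillary electrophoresis; values come from bidirectional fitting relative to DMSO.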

Assay [7] in a line: ATG_AP_2_CIS: Attagene CIS-FACTORIAL HepG2 Assay for human Activator Protein 2 (AP-2) (AID 2282932). The note with it: HepG2 AP-2 cis-reporter, Attagene transcription factor profiling; actives raise or lower the signal. An outline of the steps:
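Transiently transfected HepG2 cells are exposed to chemical for 24 h. Reporter transcripts are then measured as fluorescence following RT-PCR and capillary separation, and gain- or loss-of-signal is fitted relative to DMSO.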

Assay [8] in a line: ATG_BRE_CIS: Attagene CIS-FACTORIAL HepG2 Assay for human Bone Morphogenetic Protein (BMP) Response Element (BRE) (AID 2282933). The following applies: HepG2 BMP response element reporter, Attagene transcription factor profiling; actives raise or lower the signal. An outline of the steps: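 Fluorescence-labelled reporter cDNA fragments, separated by capillary electrophoresis, gave the signal for this component of a 52-readout multiplex. HepG2 cells were transfected, exposed to chemicals for 24 h, and compared with DMSO using bidirectional fitting.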

Assay [9] deals with Transcription factor E2F1 (Homo sapiens) (UniProt Q01094). The experiment in a line: ATG_E2F_CIS: Attagene CIS-FACTORIAL HepG2 Assay for human E2F Transcription Factor 1 (AID 2282935). The following applies: HepG2 Attagene cis-reporter, E2F reporter RNA transcripts; actives raise or lower the signal. An outline of the steps:
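Fluorescent RT-PCR products, digested with HpaI for 2 h at 37 C, are separated by capillary electrophoresis. Source RNA comes from transfected HepG2 cultures treated for 24 h.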

The nature of assay [10]: ATG_E_Box_CIS: Attagene CIS-FACTORIAL HepG2 Assay for human Enhancer Box (E-box) (AID 2282936). The following applies: HepG2 E-box cis-reporter transcription, actives raise or lower the signal. The gist of the method: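 Fluorescent reporter fragments separated by capillary electrophoresis gave the signal; mRNA came from HepG2 cells transfected with cis-element reporters and treated 24 h. Curves fitted bidirectionally relative to DMSO controls.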

The nature of assay [11]: ATG_M_61_CIS: Attagene CIS-FACTORIAL HepG2 Assay for M61 Transcription Factor (Internal Marker) (AID 2282937). The note with it: HepG2 Attagene CIS-FACTORIAL M61 internal marker reporter; actives raise or lower the signal. An outline of the steps:
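Cells were transfected with reporter units under cis-regulatory promoters, treated with chemicals for 24 h, then lysed for RNA. Reporter transcripts were quantified by RT-PCR and capillary electrophoresis, and activity was fitted bidirectionally against DMSO.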

Assay [12] can be described thus: ATG_EGR_CIS: Attagene CIS-FACTORIAL HepG2 Assay for human Early Growth Response 1 (EGR1) (AID 2282938). The following applies: HepG2 Attagene CIS-FACTORIAL EGR reporter mRNA; actives raise or lower the signal. The gist of the method:
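Endogenous TF activity in HepG2 liver cells was gauged through cis-promoter reporter constructs transiently transfected. After 24 h dosing, reporter mRNA was quantified by RT-PCR and capillary electrophoresis, and curves fitted in both directions versus DMSO.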

Assay [13] can be described thus: ATG_M_19_CIS: Attagene CIS-FACTORIAL HepG2 Assay for M19 Transcription Factor (Internal Marker) (AID 2282939). The note with it: HepG2 Attagene CIS-FACTORIAL M19 internal marker reporter; actives raise or lower the signal. The gist of the method: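 HepG2, MRTU transient transfection, 24 h dosing. Total RNA → RT-PCR → 6-FAM primer extension → HpaI digest → CE fluorescence. Bidirectional curve fit, DMSO negative control.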

Assay [14] in a line: ATG_Ets_CIS: Attagene CIS-FACTORIAL HepG2 Assay for human Erythroblast Transformation Specific (ETS) (AID 2282941). The note with it: HepG2 ETS cis-reporter transcription, actives raise or lower the signal. An outline of the steps: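 Cis-regulated reporter mRNA induction in HepG2 (transient transfection), 24 h exposure, RT-PCR plus capillary electrophoresis detection; DMSO serves as negative control and baseline.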

Assay [15] concerns the target Hepatocyte nuclear factor 3-beta (Homo sapiens) (UniProt Q9Y261). The experiment in a line: ATG_FoxA2_CIS: Attagene CIS-FACTORIAL HepG2 Assay for human Forkhead box A2 (FOXA2) (AID 2282942). The following applies: HepG2 cis-reporter transcription factor activity, 24 h; actives raise or lower the signal. An outline of the steps: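 Endogenous transcription factor activity was read in HepG2 cells carrying transiently transfected cis-promoter reporter units. After 24 h dosing, reporter mRNA was quantified by RT-PCR and capillary electrophoresis, and values fitted bidirectionally versus DMSO.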

A short description of assay [16]: ATG_FoxO_CIS: Attagene CIS-FACTORIAL HepG2 Assay for human Forkhead box O (FoxO) (AID 2282943). The note with it: HepG2 Attagene cis-reporter, FoxO element, mRNA; actives raise or lower the signal. An outline of the steps:
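HepG2, transient MRTU transfection (cis element, endogenous TFs). Dose 24 h. TriZol RNA → oligo(dT) RT → PCR → 6-FAM primer extension → HpaI cut → CE. Gain/loss vs DMSO.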

Assay [17] is described as follows: ATG_GATA_CIS: Attagene CIS-FACTORIAL HepG2 Assay for human GATA Binding Protein (AID 2282944). The following applies: HepG2 GATA cis-element reporter, Attagene multiplex mRNA; actives raise or lower the signal. The gist of the method: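 Cells: HepG2, transiently transfected with cis-regulated reporter transcription units. Exposure: 24 h. Detection: RT-PCR plus capillary electrophoresis of FAM-labeled fragments. Analysis: bidirectional, DMSO as baseline.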

Assay [18] is described as follows: ATG_GLI_CIS: Attagene CIS-FACTORIAL HepG2 Assay for human Zinc Finger Protein GLI1 (AID 2282945). The note with it: HepG2, Attagene cis-factorial reporter mRNA, GLI element; actives raise or lower the signal. The gist of the method:
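Bidirectional curve fits relative to DMSO, using reporter mRNA levels from RT-PCR plus capillary electrophoresis. Cells were HepG2 transiently carrying cis-regulated reporter constructs, harvested 24 h after dosing.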

Assay [19] deals with Bile acid receptor (Homo sapiens) (UniProt Q96RI1). The experiment in a line: ATG_IR1_CIS: Attagene CIS-FACTORIAL HepG2 Assay for human Nuclear Receptor Subfamily 1 Group H Member 4 (NR1H4), IR1 submotif (AID 2282946). The note with it: IR1 reporter transcription, actives raise or lower the signal. The gist of the method: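 HepG2 cells transiently transfected with multiplexed cis-element reporter units read endogenous transcription factor activity. After 24 h compound exposure, reporter mRNA was quantified by RT-PCR, fluorescent labelling, HpaI digestion and capillary electrophoresis; bidirectional fitting versus DMSO baseline.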

The nature of assay [20]: ATG_ERE_CIS: Attagene CIS-FACTORIAL HepG2 Assay for Estrogen Response Element (ERE) (AID 2282940). The following applies: HepG2 ERE cis-reporter, Attagene RNA transcript; actives raise or lower the signal. The gist of the method: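 After a 24 h chemical treatment, RNA from reporter-transfected HepG2 cells is reverse-transcribed, PCR-amplified and fluorescently labelled. Fragments separated by capillary electrophoresis give reporter signal; DMSO serves as negative control.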

Chain of Bile acid receptor (Homo sapiens) (Q96RI1 whole entry, looked up): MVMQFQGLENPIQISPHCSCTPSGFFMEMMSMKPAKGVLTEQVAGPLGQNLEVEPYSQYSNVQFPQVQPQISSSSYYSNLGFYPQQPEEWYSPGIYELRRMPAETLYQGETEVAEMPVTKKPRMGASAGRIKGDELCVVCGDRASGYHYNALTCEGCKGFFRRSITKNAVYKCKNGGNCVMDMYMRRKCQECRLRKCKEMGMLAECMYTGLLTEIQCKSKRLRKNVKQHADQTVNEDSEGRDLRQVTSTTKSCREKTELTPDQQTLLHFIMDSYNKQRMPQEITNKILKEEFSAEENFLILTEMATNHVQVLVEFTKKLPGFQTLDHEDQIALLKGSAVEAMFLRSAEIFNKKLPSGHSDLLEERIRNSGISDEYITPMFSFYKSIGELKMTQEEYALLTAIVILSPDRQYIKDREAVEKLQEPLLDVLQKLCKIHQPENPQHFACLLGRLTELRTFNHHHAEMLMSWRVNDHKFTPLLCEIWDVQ
Chain of Aryl hydrocarbon receptor (Homo sapiens) (P35869 whole entry, looked up): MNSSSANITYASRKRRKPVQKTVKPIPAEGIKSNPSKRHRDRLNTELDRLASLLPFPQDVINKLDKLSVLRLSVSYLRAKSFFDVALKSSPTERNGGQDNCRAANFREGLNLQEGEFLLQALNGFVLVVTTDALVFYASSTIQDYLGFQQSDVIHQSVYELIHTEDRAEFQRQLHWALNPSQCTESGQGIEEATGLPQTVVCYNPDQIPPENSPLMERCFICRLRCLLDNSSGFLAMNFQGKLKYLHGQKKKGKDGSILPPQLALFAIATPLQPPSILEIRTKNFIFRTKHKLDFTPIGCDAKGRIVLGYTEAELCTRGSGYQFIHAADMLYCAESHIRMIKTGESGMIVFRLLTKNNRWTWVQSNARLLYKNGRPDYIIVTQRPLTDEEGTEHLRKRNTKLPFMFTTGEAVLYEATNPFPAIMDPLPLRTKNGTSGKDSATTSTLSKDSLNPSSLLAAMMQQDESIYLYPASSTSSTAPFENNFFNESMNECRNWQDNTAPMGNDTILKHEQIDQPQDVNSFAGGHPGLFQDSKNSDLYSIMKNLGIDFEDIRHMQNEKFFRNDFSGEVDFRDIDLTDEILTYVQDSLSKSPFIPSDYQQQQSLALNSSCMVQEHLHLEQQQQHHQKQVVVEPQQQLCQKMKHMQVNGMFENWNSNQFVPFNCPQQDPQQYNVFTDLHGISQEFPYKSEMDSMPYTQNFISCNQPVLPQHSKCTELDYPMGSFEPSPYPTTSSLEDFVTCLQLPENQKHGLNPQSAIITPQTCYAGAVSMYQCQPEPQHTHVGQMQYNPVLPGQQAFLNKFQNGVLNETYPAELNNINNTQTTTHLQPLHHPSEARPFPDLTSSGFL
Chain of Hepatocyte nuclear factor 3-beta (Homo sapiens) (Q9Y261 whole entry, looked up): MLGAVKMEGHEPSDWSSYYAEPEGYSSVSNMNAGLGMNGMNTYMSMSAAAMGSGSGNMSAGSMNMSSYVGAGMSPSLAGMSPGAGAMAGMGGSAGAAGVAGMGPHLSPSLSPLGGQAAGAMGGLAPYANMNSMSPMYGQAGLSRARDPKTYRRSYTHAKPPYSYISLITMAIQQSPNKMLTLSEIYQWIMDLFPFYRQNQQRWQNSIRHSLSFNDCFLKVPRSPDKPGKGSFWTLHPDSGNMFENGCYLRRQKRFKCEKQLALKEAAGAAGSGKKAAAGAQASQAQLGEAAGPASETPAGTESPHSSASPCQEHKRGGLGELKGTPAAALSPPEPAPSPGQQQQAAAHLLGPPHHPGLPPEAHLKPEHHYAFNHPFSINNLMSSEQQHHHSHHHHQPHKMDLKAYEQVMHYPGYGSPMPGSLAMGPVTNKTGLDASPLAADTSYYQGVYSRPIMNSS
Chain of CCAAT/enhancer-binding protein beta (Homo sapiens) (P17676 whole entry, looked up): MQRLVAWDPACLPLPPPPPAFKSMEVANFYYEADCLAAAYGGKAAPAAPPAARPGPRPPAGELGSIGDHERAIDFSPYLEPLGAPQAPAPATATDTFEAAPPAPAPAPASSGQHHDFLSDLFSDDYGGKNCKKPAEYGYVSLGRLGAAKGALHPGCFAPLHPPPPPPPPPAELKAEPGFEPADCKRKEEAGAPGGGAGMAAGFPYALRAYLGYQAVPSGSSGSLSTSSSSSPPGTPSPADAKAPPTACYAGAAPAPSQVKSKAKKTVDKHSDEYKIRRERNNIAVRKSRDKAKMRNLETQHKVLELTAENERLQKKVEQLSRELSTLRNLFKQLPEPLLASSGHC
Chain of Transcription factor E2F1 (Homo sapiens) (Q01094 whole entry, looked up): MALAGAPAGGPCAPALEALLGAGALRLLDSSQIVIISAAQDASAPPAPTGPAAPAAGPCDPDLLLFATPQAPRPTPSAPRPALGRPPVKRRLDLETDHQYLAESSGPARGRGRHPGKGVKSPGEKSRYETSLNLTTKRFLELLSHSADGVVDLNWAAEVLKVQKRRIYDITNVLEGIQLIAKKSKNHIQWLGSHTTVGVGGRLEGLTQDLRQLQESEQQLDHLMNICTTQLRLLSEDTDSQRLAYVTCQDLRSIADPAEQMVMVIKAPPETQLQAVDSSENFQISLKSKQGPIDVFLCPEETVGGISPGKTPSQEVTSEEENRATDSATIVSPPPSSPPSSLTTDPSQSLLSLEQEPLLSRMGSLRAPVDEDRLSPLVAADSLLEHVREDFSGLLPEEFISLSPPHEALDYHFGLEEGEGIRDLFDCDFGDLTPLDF

On to `CCCCCCC(C=O)=Cc1ccccc1`, for which the compound was classed as inactive in [1], in assay [2], in assay [3], in assay [4], in assay [6] and in assay [7]. For the same compound, the compound was called inactive in [8], in assay [9], in assay [10], in assay [11], in assay [12] and in [13]. Further, the compound was called inactive in assay [14], in [15], in [16], in assay [17], in assay [18] and in [19]. For the same compound, the half-maximal activity concentration (AC50) in [3] was 74.3 µM (active); in assay [5] it was 37.4 µM (active) and 60 µM (active); in assay [6], 60 µM (active); in assay [8] it was 44.9 µM (active).

Take `O=C(NS(=O)(=O)/C=C/c1cccs1)c1ccc(F)cc1Br`: the call in assay [1], in assay [2], in [3], in assay [4], in assay [5] and in assay [6] was inactive. For the same compound, the result in assay [7], in assay [8], in [9], in assay [10], in assay [11] and in assay [12] was inactive. Moreover, the outcome in assay [13], in assay [20], in assay [14], in assay [15], in [16] and in assay [17] was inactive. Also, the outcome in assay [18] and in assay [19] was inactive.

With `Cc1ccc(C(C)(C)C)c(O)c1`, the half-maximal activity concentration (AC50) in assay [1] was 147 µM (active); in [3] it was 100 µM (active); in assay [4], 167 µM (active); in assay [12], 158 µM (active); in [20] it was 25.1 µM (active); in assay [14], 63.7 µM (active). Moreover, the result in assay [2], in assay [5], in assay [6], in assay [7], in assay [8] and in [9] was inactive. Moreover, the result in [10], in assay [11], in assay [13], in assay [15], in assay [16] and in assay [17] was inactive. Also, the compound was called inactive in assay [18] and in assay [19].

Consider `OCC(CO)n1cnc(-c2ccc(F)cc2)c1-c1ccnc(Oc2ccccc2)n1`, for which the call in assay [1], in assay [2], in assay [3], in [4], in assay [5] and in assay [6] was inactive. For the same compound, the outcome in [7], in assay [8], in assay [9], in assay [10], in assay [11] and in assay [12] was inactive. The call in [13], in [20], in [14], in [15], in assay [16] and in assay [17] was inactive. Besides, the result in assay [18] was inactive.

`O=Cc1ccccc1C=O`: the outcome in [1], in assay [2], in [3], in assay [4], in [5] and in assay [6] was inactive. The compound was classed as inactive in assay [7], in assay [8], in [9], in assay [10], in assay [11] and in assay [12]. Moreover, the result in assay [13], in assay [20], in assay [14], in assay [15], in assay [16] and in assay [17] was inactive. Moreover, in assay [18], the outcome was inactive.

Consider `CC(N)=O`, for which the result in [1], in [2], in assay [3], in assay [4], in assay [5] and in assay [6] was inactive. For the same compound, the outcome in assay [7], in [8], in assay [9], in assay [10], in assay [11] and in [12] was inactive. For the same compound, the compound was called inactive in assay [13], in assay [14], in assay [15], in assay [16], in assay [17] and in [18]. For the same compound, in assay [5], the half-maximal activity concentration (AC50) was 29 µM (active).
